In the supplement of paper PMC10338343:
± gives the standard deviation.

The sequences below were run on EfPiwi piRISC loaded with L1MC piRNA (26 nt) (assay: pre-steady-state target cleavage rate (min^-1); auxiliary factor: 500 nM Ephydatia muelleri Gtsf1; guide: L1MC piRNA 5'p-UAACUAAAUACUAUGCAAGCUGUAGG; MIWI and MILI are mouse PIWI proteins and EfPiwi is from a freshwater sponge; tags in brackets are library labels; higher = faster piRNA-guided slicing of the target).
How it was run: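 The method was Cleave-'n-Seq, in which uncleaved targets from a transcribed, DNA-blocked target RNA library were sequenced after exposure to active affinity-purified piRISC carrying one synthetic guide, with or without GTSF1 partner protein. Reactions contained 0.1 nM library, 1 nM piRISC and, where present, 500 nM GTSF1 in HEPES–potassium acetate buffer at 33 °C for 0–8 or 0–960 min. Reads were normalised to depth and to weakly complementary targets, three trials were pooled, and k3 was capped at 0.0001 min^-1. The pre-steady-state cleavage rate came from a burst-and-steady-state fit.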

Sequence	pre-steady-state target cleavage rate
UCCUGGAACAGCUUGCUUAGUAUUUAGUUA	0.0181 ± 0.005
UCCUGCUACAGGUUGCAUAGUAUUAAGUUA	0.00526 ± 0.0024
UCCUCCUACAGCUUGCAUAGUAUUUUCUAA	0.00565 ± 0.0036
UCCUGGAACAGGUAGCAUAGUAUUUAGUUA	0.00892 ± 0.0028
UCCUGGUACAGCUUGGAUAGUAAUUAGUUA	0.00316 ± 0.0025
UCCUGGAUGAGCUUGCAUUGUAAUUAGUUA	0.00306 ± 0.0025
UCCUGCUACACCUAGCAUAGUAUUUAGUUA	0.0171 ± 0.0054
UCCUGGAUGUGCUUGCAUUGUAUUUAGUUA	0.00484 ± 0.0027
UCCUCCUACAGCUUGCAUAGUAUUUAGUA	0.00701 ± 0.0026
UCCUGGUACAGGAUGCAUAGUAUUUAGUUA	0.00598 ± 0.003
UCCUCUACAGCUUGCAUAGUAUUUAGUUA	0.183 ± 0.045
UCCUGGAACAGUCUUGCAUAGUAUUUAGUUA	0.00822 ± 0.0027
UCCUCCUACUGCUUGCAUUGUAUUUAGUUA	0.0605 ± 0.016
UCCUGCUACAGCUAGCAUUGUAUUUAGUUA	0.00762 ± 0.0028
UCCUGGAUCAGCAUGCAUAGUAAUUAGUUA	0.00437 ± 0.0016
UCCUCCUACAGCUUGGAUAGUAUUUUGUUA	0.00565 ± 0.0022
UCCUGGAUCAGCUUGGAUAGUAAUUAGUUA	0.00256 ± 0.0025
UCCUCCUACUCGUUGCAUAGUAUUUAGUAA	0.00477 ± 0.0029
UCCUGGAACAGCUUGCAAAGUAUUUAGUUA	0.0333 ± 0.0089
UCCUGGAACAGGUUGCAUAGUAUUUAGUAA	0.00828 ± 0.0031

Sequence	pre-steady-state target cleavage rate
UCCUGGAACAGGUUGCAUUGUAUUUAGUUA	0.00526 ± 0.0019
UCCUGGAACAGCUUGCAAAGUAUUUAGUAA	0.00293 ± 0.0022
UCCUGGUUCAGCUUGGAUAGUAUUUAGUUA	0.00792 ± 0.0035
UCCUCCUACAGCUUGCAUAGUAUUUAAUUA	0.00331 ± 0.003
UCCUGGAUGAUCUUGCAUAGUAUUUAGUUA	0.0779 ± 0.023
UCCUGGUAGAGCUUGCAUAGUAUUAAGUUA	0.00385 ± 0.0022
UCCUCCUACAGCUUGCAUAGAUUUUAGUUA	0.0032 ± 0.002
UCCUCCUACAGCAUGCAUAGUAUUUACUUA	0.00211 ± 0.0017
UCCUCCAUACAGCUUGCAUAGUAUUUAGUUA	0.00733 ± 0.0027
UCCUGCUACAGCUUGCCUAGUAUUUAGUUA	0.00702 ± 0.0018
UCCUGGAACCAGCUUGCAUAGUAUUUAGUUA	0.0336 ± 0.0098
UCCUCCUUCAGCUUGCUUAGUAUUUAGUUA	0.0651 ± 0.022
UCCUGGAAGAGCUUGCAUAGUAAUUAGUUA	0.00806 ± 0.0027
UCCUCCUACAGCUUGCAUAGUAUUUUGUUA	0.00791 ± 0.0033
UCCUGGAUGAGCUUGCAUAGUAUUGAGUUA	0.00461 ± 0.0019
UCCUGCUUCAGCAUGCAUAGUAUUUAGUUA	0.0186 ± 0.0047
UCCUGCUACAGCUUGCAUAGUAUCUUAGUUA	0.00633 ± 0.0017
UCCUGGAUGAGCUUGACAUAGUAUUUAGUUA	0.00729 ± 0.0021
UCCUGGAUGACGUUGCAUAGUAUUUAGUUA	0.00512 ± 0.0026
UCCUGGAUCAGCUUGCUUAGUAUUAAGUUA	0.00376 ± 0.0025
